Experimental data from ChEMBL document CHEMBL4513216, “Probing the Open Global Health Chemical Diversity Library for Multistage-Active Starting Points for Next-Generation Antimalarials” (ACS Infect Dis, 2020).
Among all 69,000 compounds or so, about 8,600 (12%) showed an effect of 50% or more. Many of the other results were omitted from the sample, so strong results are more common in it than they were.

Test system: Plasmodium berghei
Test: Screen against P. berghei liver stage (PbLuc), transformed with Luciferase, at 10uM
Type: functional, HepG2
Settings: tested at 10 uM

First: COCCN1CCN(c2ccc(CN(C)C)cn2)CC1
Second: CC(c1ccccc1)N(C)C(=O)CN1CCN(c2cnccn2)CC1 (stereo not given)
The INHIBITION of the first is lower: -14.3% for the first, 47.2% for the second.

Going from `CCN(C(=O)CCn1cccn1)C1CC1` to `CC(C1CC1)N(C)C(=O)CCn1cccn1` (stereo not given), the INHIBITION rises from 36.2% to 49%.

First: CC(C)CC(C)N(C)C(=O)CCn1cccn1 (stereo not given)
Second: CC(c1ccccc1)N(C)C(=O)Cn1cc(NC(=O)C(C)(C)C)cn1 (stereo not given)
The INHIBITION of the first is higher: 64% for the first, -41.1% for the second.

Going from `Cc1nn(C)c(C)c1NC(=O)CCn1ncc2ccc(Cl)cc21` to `CN(Cc1cnn(C)c1)C(=O)c1ccc(=O)n(C)n1`, the INHIBITION falls from -14.7% to -19.7%.

Going from `CC(=O)c1cc(C(=O)N2CCN(C)Cc3ccccc32)n(C)c1` to `CC(=O)c1cccc(CN2CC(Oc3ccccc3C)C2)c1`, the INHIBITION rises from -94.3% to 52%.

Going from `CC(C)c1n[nH]c(C2CN(C(=O)COCC(F)(F)F)CCO2)n1` (stereo not given) to `CC(C)CC(=O)N1C[C@@H]2CCN(c3cnccn3)C[C@@H]2C1`, the INHIBITION falls from 31.6% to 3.81%.

Going from `CC(c1ccccc1)N(C)C(=O)CN1CCCc2cccc(F)c21` (stereo not given) to `CC(c1ccccc1)N(C)C(=O)CN1CCCc2cc(F)cc(F)c21` (stereo not given), the INHIBITION rises from 51.1% to 76.1%.

Compared with `CN(C)C(=O)Cn1cc(C(=O)N2CCCc3cccc(F)c32)nn1`, `CN(C(=O)CN1CCCc2cc(F)cc(F)c21)c1ccccc1` is higher in INHIBITION: 28.6% for the first, 43.9% for the second.

Compared with `CNC(=O)CN1C(=O)CN(C(=O)COC)CCC(OC)c2ccccc21` (stereo not given), `COCC(=O)N1CCCN(Cc2cc(O)c3ccccc3n2)CC1` is lower in INHIBITION: 48.7% for the first, 32.1% for the second.

Compared with `CNc1cc(C2CCCN2S(=O)(=O)c2cccc(F)c2)ccn1` (stereo not given), `NS(=O)(=O)c1ccc(C(=O)N2CCCC2c2ccccc2)o1` (stereo not given) is higher in INHIBITION: 2.71% for the first, 12.7% for the second.

Going from `CCS(=O)(=O)N1CCc2nc(C3CCN(C(=O)C4CC4)C3)nc(O)c2C1` (stereo not given) to `Cc1nc(CN2CCN(S(=O)(=O)N3CCCCC3)CC2)oc1C`, the INHIBITION falls from 30.4% to 19.4%.

Going from `Cc1nc(NC2CCCC2)cc(C2CCN2c2ncccn2)n1` (stereo not given) to `O=c1[nH]nc2c(N3CCC(NC4CCOCC4)CC3)nccn12`, the INHIBITION rises from 26.7% to 33.3%.

Compared with `Cc1cc(C(=O)NC(C)Cc2ccc(N(C)C)cc2)n(C)n1` (stereo not given), `CN(C)C(=O)c1nc2c(n1C)CCN(Cc1ccccc1)C2` is lower in INHIBITION: 44.7% for the first, -31.4% for the second.

Compared with `COCC(=O)N1CCC2(CCCN(Cc3ccc(Cl)cc3)CC2)CC1`, `COCC(=O)N1CCCN(Cc2c(C)nc3ccc(Cl)cn23)CC1` is higher in INHIBITION: 17.6% for the first, 73.6% for the second.

First: Cc1nc(CN2CCN(S(=O)(=O)N3CCOCC3)CC2)oc1C
Second: Cc1nc2ccc(Cl)cn2c1CN1CCN(S(=O)(=O)N2CCCC2)CC1
The INHIBITION of the first is lower: 31.2% for the first, 57.55% for the second.

Going from `COCCN1C[C@@H](C)[C@@]2(COCCN(C(=O)Cc3ccccc3)C2)C1` to `COCCN1C[C@@H]2CCCO[C@@H]2[C@H](NC(=O)c2cnccn2)C1`, the INHIBITION falls from -8.94% to -17%.

Going from `CN1CCC2(CCN(S(=O)(=O)c3ccc(-c4cnco4)s3)CC2)C1` to `O=C1OCCN1CCNC(=O)C1(N2CCCCC2)Cc2ccccc2C1`, the INHIBITION falls from 28.4% to 6.54%.

First: FC(F)(F)c1[nH]nc2c1CN(Cc1ccccc1)CC2
Second: OCCCN1CCc2[nH]nc(C(c3ccccc3)c3ccccc3)c2C1
The INHIBITION of the first is higher: 84.2% for the first, 18.7% for the second.

First: O=C(Nc1ccccc1)N1CCC(n2cc3[nH]cccc-3c2=O)CC1
Second: COc1ccccc1OC1CN(Cc2ccc(C(=O)O)cc2)C1
The INHIBITION of the first is higher: 32% for the first, 14.3% for the second.

Compared with `Cc1nc(CN2CCCC(NCc3ccc(C(N)=O)cc3)C2)no1` (stereo not given), `CC(=O)c1ccc(CN2CC(Oc3ccccc3C)C2)cc1` is higher in INHIBITION: 11.2% for the first, 52% for the second.

Compared with `Cc1nnc(NC(=O)NCc2ccc(N3CCC(C)CC3)nc2)s1`, `O=C(NC1CC1)N1CCN(c2cnccn2)CC1` is lower in INHIBITION: 33.3% for the first, -11.4% for the second.

Compared with `Cc1nc2ccccn2c1CN1C[C@@H](CN(C)C)[C@@H](CO)C1`, `Cc1nc2ccccn2c1CN1C[C@@H](CN(C)CCO)[C@@H](CO)C1` is lower in INHIBITION: 45.3% for the first, 29% for the second.

First: Cc1ccccc1OC1CN(Cc2c(C)nc3ccccn23)C1
Second: Cc1ccc(C(=O)N2CC(Oc3ccccc3C)C2)s1
The INHIBITION of the first is higher: 91.8% for the first, 18.4% for the second.

First: COCc1ncc(CN2CC(Oc3c(C)cccc3C)C2)cn1
Second: CSCC[C@H](N)C(=O)N1CC(Oc2ccccc2C)C1
The INHIBITION of the first is higher: 31.2% for the first, -13.5% for the second.

Going from `O=C(c1n[nH]cc1Cl)N1CCSCC1` to `O=c1[nH]nc2c(N3CCOCC3)nccn12`, the INHIBITION rises from -10.6% to 56.5%.

Going from `COCCNC(=O)c1sc2ccccc2c1C1CCC(CN)CC1` (stereo not given) to `CC(C)c1nnc(CN2CCN(CC(O)c3ccccc3)CC2)o1` (stereo not given), the INHIBITION rises from 3.48% to 36.1%.

Going from `Cc1nc(N(C)C)cc(C2(C)CCCNC2)n1` (stereo not given) to `Cc1nc(N2CCN(C)CC2)ncc1C(=O)N1C[C@@H](C)[C@@](C)(O)C1`, the INHIBITION rises from 8.42% to 34.9%.

`O=c1[nH]nc2c(N3CCCCCC3)nccn12` was tested, and the INHIBITION was 47.4%.
